Values joined by “and” are separate entries in the source; they are usually repeats but may differ in a detail not shown here. Identical values can stand only once. ± gives the standard deviation of the averaged measurements.
Tested on: iBMDM (immortalised mouse bone-marrow-derived macrophages), LPS-stimulated
Assay: mitochondrial superoxide (MitoSOX fluorescence) fold increase over unstimulated control; higher = more LPS-induced mitochondrial ROS (less inhibition)
Conditions: inhibitor concentration: 500 nM; LPS: 100 ng/ml; time after LPS: 2 h
How it was run: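 Mitochondrial superoxide was expressed as fold induction over untreated macrophages. Immortalised mouse bone-marrow-derived macrophages were pretreated with kinase inhibitors (500 nM) for 30 min, loaded with 1 μM MitoSox for 10 min and stimulated with LPS (100 ng/ml). MitoSox fluorescence (excitation 510 nm, emission 580 nm) was read hourly over 4 h, and the three replicates were averaged.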

| Structure (SMILES) | mitochondrial superoxide |
| --- | --- |
| Cc1cc(C(C)Nc2ccccc2)c2nc(N3CCOCC3)cc(=O)n2c1 (centres undefined) | 1.66 ± 0.072 |
| Cc1cnc(NC(=O)Nc2cc(Br)c(C)cc2OC[C@@H]2CNCCO2)cn1 | 1.262 ± 0.0098 |
| O=c1cc(N2CCOCC2)oc2c(-c3ccccc3)cccc12 | 1.41 ± 0.086 |
| CC(C)CC(=O)Nc1n[nH]c2c1CN(C(=O)C1CCN(C)CC1)C2(C)C | 1.13 ± 0.04 |
| CC(C)(C)n1nc(-c2ccc(Cl)cc2)c2c(N)ncnc21 | 1.23 ± 0.074 |
| Nc1cc(C(F)(F)F)c(-c2cc(N3CCOCC3)nc(N3CCOCC3)n2)cn1 [BKM120 (NVP-BKM120, Buparlisib)] | 1.41 ± 0.024 |
| Cc1cc(CN2CCN(c3c(Br)cnc4nc(-c5ccc(N6CCN(C)CC6)cc5)[nH]c34)CC2)no1 | 1.4 ± 0.019 |
| COc1c(C)c(C(=O)c2ccc(N)c(C(=O)O)c2)n2ccccc12 | 1.26 ± 0.036 |
| CCc1ccc(/C=C2/SC(=S)NC2=O)cc1 | 1.22 ± 0.042 |
| Cc1[nH]c(/C=C2\C(=O)Nc3ccc(S(=O)(=O)N(C)c4cccc(Cl)c4)cc32)c(C)c1C(=O)N1CCN(C)CC1 | 1.4 ± 0.15 |
| CC1(COc2ccc3c(c2)ncn3-c2ccc3cccc(N4CCC(N)CC4)c3n2)COC1 | 1.42 ± 0.11 |
| COc1cc2c(Oc3ccc4[nH]c(C)cc4c3F)ncnc2cc1OCCCN1CCCC1 [Cediranib (AZD2171)] | 1.65 ± 0.079 |
| O=C1NC(=O)/C(=C/c2ccc(-c3ccc(F)cc3O)o2)S1 | 1.54 ± 0.25 |
| Cc1c(Cn2c(C)nc3c(C(=O)O)cc(N4CCOCC4)cc32)cccc1C(F)(F)F | 1.502 ± 0.0056 |
| Cc1cc(C)nc(NS(=O)(=O)c2ccc(NC(=S)NC(=O)COc3ccc(Br)cc3Cl)cc2)n1 | 1.45 ± 0.1 |
| COc1cc2/c(=N/c3ccc(Br)cc3F)nc[nH]c2cc1OCC1CCN(C)CC1 [Vandetanib (ZD6474)] | 1.63 ± 0.054 |
| COC(=O)Nc1ccc(-c2nc(N3CCOCC3)c3cnn(C4CCN(C(=O)OC)CC4)c3n2)cc1 | 1.13 ± 0.02 |
| FC(F)c1nc2ccccc2n1-c1nc(N2CCOCC2)nc(N2CCOCC2)n1 | 1.71 ± 0.068 |
| CCS(=O)(=O)c1cccc(-c2cc(C(=O)NC3CCN(C)CC3)c(C)c3[nH]c4ncc(C)cc4c23)c1 | 1.48 ± 0.079 |

| Structure (SMILES) | mitochondrial superoxide |
| --- | --- |
| Oc1cccc(-c2nc(N3CCOCC3)c3oc4ncccc4c3n2)c1 | 1.62 ± 0.03 |
| Cn1c(=O)c(F)c(Nc2ccc(I)cc2F)c2c(=O)n(C[C@@H](O)CO)cnc21 | 1.39 ± 0.028 |
| CC[C@@H]1C(=O)N(C)c2cnc(Nc3ccc(C(=O)NC4CCN(C)CC4)cc3OC)nc2N1C1CCCC1 | 1.19 ± 0.038 |
| NC(=O)c1ccc(N(C(N)=O)c2c(F)cccc2F)nc1-c1ccc(F)cc1F | 1.27 ± 0.087 |
| NC1(c2ccc(-c3nc4ccn5c(=O)[nH]nc5c4cc3-c3ccccc3)cc2)CCC1 | 1.34 ± 0.065 |
| COc1ccc2c(c1)c(C1=C(c3c[nH]c4ccccc34)C(=O)NC1=O)cn2CCCN(C)C | 1.27 ± 0.043 |
| FC(F)(F)c1ccc(/C=C/c2nc(COc3ccc(CCCCn4ccnn4)cc3)co2)cc1 [Mubritinib (TAK 165)] | 1.17 ± 0.075 |
| O=C(Nc1cc(C(F)(F)F)cc(C(F)(F)F)c1)c1cc(Cl)ccc1O | 1.04 ± 0.033 |
| COc1cc(Nc2ncc(F)c(Nc3ccc4c(n3)N(COP(=O)(O)O)C(=O)C(C)(C)O4)n2)cc(OC)c1OC [Fostamatinib (R788)] | 1.429 ± 0.0045 |
| Cc1nc(Nc2ncc(C(=O)Nc3c(C)cccc3Cl)s2)cc(N2CCN(CCO)CC2)n1 [Dasatinib] | 1.61 ± 0.069 |
| N#CC[C@H](C1CCCC1)n1cc(-c2ncnc3[nH]ccc23)cn1 | 1.29 and 1.15 |
| CO[C@H]1C[C@@H]2CC[C@@H](C)[C@@](O)(O2)C(=O)C(=O)N2CCCC[C@H]2C(=O)O[C@H]([C@H](C)C[C@@H]2CC[C@@H](OCCO)[C@H](OC)C2)CC(=O)[C@H](C)/C=C(\C)[C@@H](O)[C@@H](OC)C(=O)[C@H](C)C[C@H](C)/C=C/C=C/C=C/1C [Everolimus (RAD001)] | 1.42 ± 0.028 |
| CCc1cc(Nc2nccc(-c3c(-c4ccc(OC)c(C(=O)Nc5c(F)cccc5F)c4)nc4ccccn34)n2)c(OC)cc1N1CCC(N2CCN(S(C)(=O)=O)CC2)CC1 | 1.4 ± 0.079 |
| CCOc1ccn(-c2ccc(F)cc2)c(=O)c1C(=O)Nc1ccc(Oc2ccnc(N)c2Cl)c(F)c1 | 1.28 ± 0.084 |
| NC(=O)c1cccc(-c2cc(Nc3ccc(OC(F)(F)F)cc3)ncn2)c1 | 1.11 ± 0.054 |
| COc1ccc(COc2cc3oc(=O)c4cc(C(C)O)ccc4c3cc2OC)cc1 (centres undefined) [Palomid 529 (P529)] | 1.25 ± 0.08 |
| CC(C)(C#N)c1ccc(N2C(=O)OCc3cnc4ccc(-c5cnc6ccccc6c5)cc4c32)cc1 | 1.48 ± 0.056 |
| O=c1c(-c2ccc(O)cc2)coc2cc(O)cc(O)c12 [Genistein] | 1.29 ± 0.058 |

Same assay, conditions: inhibitor concentration: 500 nM; LPS: 100 ng/ml; time after LPS: 4 h

| Structure (SMILES) | mitochondrial superoxide |
| --- | --- |
| Cc1cc(C(C)Nc2ccccc2)c2nc(N3CCOCC3)cc(=O)n2c1 (centres undefined) | 1.74 ± 0.094 |
| Cc1cnc(NC(=O)Nc2cc(Br)c(C)cc2OC[C@@H]2CNCCO2)cn1 | 1.55 ± 0.052 |
| O=c1cc(N2CCOCC2)oc2c(-c3ccccc3)cccc12 | 1.52 ± 0.035 |
| CC(C)CC(=O)Nc1n[nH]c2c1CN(C(=O)C1CCN(C)CC1)C2(C)C | 1.27 ± 0.079 |
| CC(C)(C)n1nc(-c2ccc(Cl)cc2)c2c(N)ncnc21 | 1.31 ± 0.079 |
| Nc1cc(C(F)(F)F)c(-c2cc(N3CCOCC3)nc(N3CCOCC3)n2)cn1 [BKM120 (NVP-BKM120, Buparlisib)] | 1.53 ± 0.05 |
| Cc1cc(CN2CCN(c3c(Br)cnc4nc(-c5ccc(N6CCN(C)CC6)cc5)[nH]c34)CC2)no1 | 1.68 ± 0.13 |
| COc1c(C)c(C(=O)c2ccc(N)c(C(=O)O)c2)n2ccccc12 | 1.32 ± 0.062 |
| CCc1ccc(/C=C2/SC(=S)NC2=O)cc1 | 1.36 ± 0.0082 |
| Cc1[nH]c(/C=C2\C(=O)Nc3ccc(S(=O)(=O)N(C)c4cccc(Cl)c4)cc32)c(C)c1C(=O)N1CCN(C)CC1 | 1.67 ± 0.27 |
| CC1(COc2ccc3c(c2)ncn3-c2ccc3cccc(N4CCC(N)CC4)c3n2)COC1 | 1.66 ± 0.13 |
| COc1cc2c(Oc3ccc4[nH]c(C)cc4c3F)ncnc2cc1OCCCN1CCCC1 [Cediranib (AZD2171)] | 1.78 ± 0.081 |
| O=C1NC(=O)/C(=C/c2ccc(-c3ccc(F)cc3O)o2)S1 | 1.78 ± 0.2 |
| Cc1c(Cn2c(C)nc3c(C(=O)O)cc(N4CCOCC4)cc32)cccc1C(F)(F)F | 1.61 ± 0.048 |
| Cc1cc(C)nc(NS(=O)(=O)c2ccc(NC(=S)NC(=O)COc3ccc(Br)cc3Cl)cc2)n1 | 1.61 ± 0.055 |
| COc1cc2/c(=N/c3ccc(Br)cc3F)nc[nH]c2cc1OCC1CCN(C)CC1 [Vandetanib (ZD6474)] | 1.7 ± 0.077 |
| COC(=O)Nc1ccc(-c2nc(N3CCOCC3)c3cnn(C4CCN(C(=O)OC)CC4)c3n2)cc1 | 1.14 ± 0.024 |
| FC(F)c1nc2ccccc2n1-c1nc(N2CCOCC2)nc(N2CCOCC2)n1 | 1.8 ± 0.038 |
| CCS(=O)(=O)c1cccc(-c2cc(C(=O)NC3CCN(C)CC3)c(C)c3[nH]c4ncc(C)cc4c23)c1 | 1.64 ± 0.098 |

| Structure (SMILES) | mitochondrial superoxide |
| --- | --- |
| Oc1cccc(-c2nc(N3CCOCC3)c3oc4ncccc4c3n2)c1 | 1.685 ± 0.012 |
| Cn1c(=O)c(F)c(Nc2ccc(I)cc2F)c2c(=O)n(C[C@@H](O)CO)cnc21 | 1.51 ± 0.055 |
| CC[C@@H]1C(=O)N(C)c2cnc(Nc3ccc(C(=O)NC4CCN(C)CC4)cc3OC)nc2N1C1CCCC1 | 1.39 ± 0.028 |
| NC(=O)c1ccc(N(C(N)=O)c2c(F)cccc2F)nc1-c1ccc(F)cc1F | 1.327 ± 0.0024 |
| NC1(c2ccc(-c3nc4ccn5c(=O)[nH]nc5c4cc3-c3ccccc3)cc2)CCC1 | 1.47 ± 0.14 |
| COc1ccc2c(c1)c(C1=C(c3c[nH]c4ccccc34)C(=O)NC1=O)cn2CCCN(C)C | 1.36 ± 0.042 |
| FC(F)(F)c1ccc(/C=C/c2nc(COc3ccc(CCCCn4ccnn4)cc3)co2)cc1 [Mubritinib (TAK 165)] | 1.296 ± 0.0099 |
| O=C(Nc1cc(C(F)(F)F)cc(C(F)(F)F)c1)c1cc(Cl)ccc1O | 1.01 ± 0.054 |
| COc1cc(Nc2ncc(F)c(Nc3ccc4c(n3)N(COP(=O)(O)O)C(=O)C(C)(C)O4)n2)cc(OC)c1OC [Fostamatinib (R788)] | 1.71 ± 0.034 |
| Cc1nc(Nc2ncc(C(=O)Nc3c(C)cccc3Cl)s2)cc(N2CCN(CCO)CC2)n1 [Dasatinib] | 1.85 ± 0.068 |
| N#CC[C@H](C1CCCC1)n1cc(-c2ncnc3[nH]ccc23)cn1 | 1.35 and 1.29 |
| CO[C@H]1C[C@@H]2CC[C@@H](C)[C@@](O)(O2)C(=O)C(=O)N2CCCC[C@H]2C(=O)O[C@H]([C@H](C)C[C@@H]2CC[C@@H](OCCO)[C@H](OC)C2)CC(=O)[C@H](C)/C=C(\C)[C@@H](O)[C@@H](OC)C(=O)[C@H](C)C[C@H](C)/C=C/C=C/C=C/1C [Everolimus (RAD001)] | 1.5 ± 0.06 |
| CCc1cc(Nc2nccc(-c3c(-c4ccc(OC)c(C(=O)Nc5c(F)cccc5F)c4)nc4ccccn34)n2)c(OC)cc1N1CCC(N2CCN(S(C)(=O)=O)CC2)CC1 | 1.5 ± 0.03 |
| CCOc1ccn(-c2ccc(F)cc2)c(=O)c1C(=O)Nc1ccc(Oc2ccnc(N)c2Cl)c(F)c1 | 1.28 ± 0.017 |
| NC(=O)c1cccc(-c2cc(Nc3ccc(OC(F)(F)F)cc3)ncn2)c1 | 1.21 ± 0.082 |
| COc1ccc(COc2cc3oc(=O)c4cc(C(C)O)ccc4c3cc2OC)cc1 (centres undefined) [Palomid 529 (P529)] | 1.41 ± 0.05 |
| CC(C)(C#N)c1ccc(N2C(=O)OCc3cnc4ccc(-c5cnc6ccccc6c5)cc4c32)cc1 | 1.676 ± 0.013 |
| O=c1c(-c2ccc(O)cc2)coc2cc(O)cc(O)c12 [Genistein] | 1.36 ± 0.15 |

— the supplement of paper PMC7393113
